Among the data in PubChem BioAssay (NCI) are growth values, retold here.

Compounds without any hit were thinned out: in the full panel of roughly 83,000, 20% have a hit.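 Treatment: one concentration, 48 hours, 96-well format. Scoring: percent growth, with anything below 10 considered active.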 A number with no mark means an inactive call. Calls of active or inactive are those of the source.

Test systems include SR leukemia; RPMI-8226 leukemia; OVCAR-8 ovarian; OVCAR-5 ovarian; OVCAR-4 ovarian; SK-OV-3 ovarian; IGROV1 ovarian; OVCAR-3 ovarian; HS 578T breast; NCI/ADR-RES ovarian; T-47D breast; BT-549 breast; MDA-MB-435 melanoma; SW-620 colon; MCF7 breast; HCT-116 colon; HCC-2998 colon; KM12 colon.
Assay in all cases: NCI-60 one-dose screen, 48 h (100 = growth as untreated, 0 = no growth, -100 = all killed)
Details in all cases: 10 µM unless noted

Take `C=CCn1c(SCC(=O)Nc2ccc(C(=O)/C=C/c3ccc(Cl)cc3)cc2)nnc1-c1c[nH]c2ccccc12`: the growth in the assay on SR leukemia was 71.1%; in the assay on RPMI-8226 leukemia it was 2.66% (active); in the assay on OVCAR-8 ovarian, 76.1%; in the assay on OVCAR-5 ovarian, 97.3%; in the assay with OVCAR-4 ovarian it was 66.9%; in the assay with SK-OV-3 ovarian, 86.7%. Also, the growth was 58.1% in the assay with IGROV1 ovarian; 84% with OVCAR-3 ovarian; 91.5% with HS 578T breast; 97.7% in the assay with NCI/ADR-RES ovarian; 60.5% with T-47D breast; 111% in the assay on BT-549 breast. Besides, the growth in the assay on MDA-MB-435 melanoma was 83.5%; with SW-620 colon, 88.3%; in the assay with MCF7 breast it was 9.26% (active); with HCT-116 colon, -46% (active); with HCC-2998 colon it was 97.1%; in the assay with KM12 colon, 80.4%.
As to `CC(=O)N(C)C1CCc2c(sc(NC(=O)c3ccc(C(C)(C)C)cc3)c2C(N)=O)C1` (centres undefined), the growth with SR leukemia is 9.43% (active); in the assay with RPMI-8226 leukemia, 81.2%; with OVCAR-8 ovarian it was 73.8%; in the assay with OVCAR-5 ovarian, 78.9%; in the assay on OVCAR-4 ovarian it was 41.7%; with SK-OV-3 ovarian it was 108%. For the same compound, the growth is 100% in the assay with IGROV1 ovarian; 83.7% with OVCAR-3 ovarian; 38.9% in the assay with HS 578T breast; 79.6% with NCI/ADR-RES ovarian; 74% in the assay with T-47D breast; 88.2% with BT-549 breast. In addition, the growth with MDA-MB-435 melanoma was 83.7%; in the assay on SW-620 colon, 58.2%; in the assay with MCF7 breast it was 59.8%; in the assay with HCT-116 colon, 65.1%; in the assay with HCC-2998 colon, 108%; in the assay on KM12 colon, 64.9%.
As for `O=C(NCCn1ccnc1)c1ccc(-c2nc3ccc4[nH]ncc4c3c3c2CCCC3)cc1`, the growth is 2.67% (active) in the assay on SR leukemia; 77.6% in the assay with RPMI-8226 leukemia; 77.2% with OVCAR-8 ovarian; 93.9% in the assay with OVCAR-5 ovarian; 66.3% in the assay with OVCAR-4 ovarian; 63.1% with SK-OV-3 ovarian. Moreover, the growth with IGROV1 ovarian was 62.8%; in the assay with OVCAR-3 ovarian, 36.7%; in the assay on HS 578T breast, 2.42% (active); with NCI/ADR-RES ovarian it was 102%; in the assay on T-47D breast it was 56%; in the assay on BT-549 breast, 44.2%. Also, the growth with MDA-MB-435 melanoma is -1.93% (active); with SW-620 colon it was 57.4%; in the assay on MCF7 breast, 20.5%; in the assay with HCT-116 colon, 37%; in the assay with HCC-2998 colon, 81.6%; in the assay with KM12 colon, 26%.
As to `CC(Nc1c(C#N)cnc2ccc(-c3cnc(N)nc3)cc12)c1ccccc1` (centres undefined), the growth in the assay with SR leukemia was 14%; in the assay with RPMI-8226 leukemia, -11% (active); in the assay with OVCAR-8 ovarian, 21.3%; in the assay with OVCAR-5 ovarian, 23.5%; with OVCAR-4 ovarian it was 16.5%; in the assay with SK-OV-3 ovarian, -0.597% (active). Further, the growth in the assay with IGROV1 ovarian is -16% (active); in the assay on OVCAR-3 ovarian, 15.3%; in the assay on HS 578T breast, -22.5% (active); with NCI/ADR-RES ovarian, 19.3%; in the assay with T-47D breast it was 9.18% (active); with BT-549 breast it was 4.06% (active). Moreover, the growth was 15.5% in the assay on MDA-MB-435 melanoma; 18.2% with SW-620 colon; 8.42% (active) in the assay on MCF7 breast; 10.7% in the assay on HCT-116 colon; 8.61% (active) in the assay with HCC-2998 colon; 10.8% with KM12 colon.
Consider `Cc1ccc(NC(=O)c2ccc(CN3CCN(C)CC3)cc2)cc1Oc1ccc(-c2[nH]nc3ncnc(N)c23)cc1`, for which the growth in the assay with SR leukemia is 80.2%; with RPMI-8226 leukemia, 75.5%; in the assay with OVCAR-8 ovarian, 99.5%; in the assay with OVCAR-5 ovarian it was 101%; in the assay on OVCAR-4 ovarian it was 99.1%; with SK-OV-3 ovarian, 93.7%. In addition, the growth in the assay with IGROV1 ovarian is 90%; with OVCAR-3 ovarian it was 88.4%; in the assay on HS 578T breast, 82.8%; with NCI/ADR-RES ovarian, 100%; in the assay on T-47D breast it was 81.4%; in the assay with BT-549 breast it was 93%. Besides, the growth in the assay with MDA-MB-435 melanoma is 86.4%; with SW-620 colon, 80.2%; in the assay on MCF7 breast, 35.7%; in the assay with HCT-116 colon it was 81.9%; in the assay on HCC-2998 colon, 124%; in the assay with KM12 colon, 56.3%.
With `CCN(CC)c1ccc(NC2=C(Cl)C(=O)c3nc(C)ccc3C2=O)cc1`, the growth in the assay with SR leukemia was 7.24% (active); in the assay with RPMI-8226 leukemia, 2.6% (active); with OVCAR-8 ovarian it was -12.2% (active); in the assay on OVCAR-5 ovarian, 108%; in the assay on OVCAR-4 ovarian it was -97% (active); with SK-OV-3 ovarian it was 112%. The growth in the assay on IGROV1 ovarian was -52.2% (active); with OVCAR-3 ovarian, -29.6% (active); with HS 578T breast, 65.4%; with NCI/ADR-RES ovarian, 51.2%; in the assay on T-47D breast, -36% (active); in the assay with BT-549 breast, 132%. Also, the growth in the assay with MDA-MB-435 melanoma was -76% (active); in the assay on SW-620 colon, -29.3% (active); in the assay on MCF7 breast it was -38.5% (active); in the assay with HCT-116 colon, -63.8% (active); in the assay with HCC-2998 colon it was 9.75% (active); in the assay with KM12 colon it was 101%.
On to `Cc1ccc(-n2c(/C=C3\C(=O)Nc4ccccc43)ccc2CO)cc1`, for which the growth is 46.6% with SR leukemia; 69.4% in the assay with RPMI-8226 leukemia; 94.3% in the assay on OVCAR-8 ovarian; 104% in the assay on OVCAR-5 ovarian; 90.1% in the assay on OVCAR-4 ovarian; 86.8% in the assay with SK-OV-3 ovarian. Besides, the growth in the assay on IGROV1 ovarian was 75%; in the assay on OVCAR-3 ovarian, 65.4%; with HS 578T breast, 87.3%; in the assay with NCI/ADR-RES ovarian, 55.7%; in the assay on T-47D breast it was 77.4%; with BT-549 breast, 66.6%. Further, the growth is -10.3% (active) with MDA-MB-435 melanoma; 43.3% in the assay on SW-620 colon; 34.5% in the assay with MCF7 breast; 52.8% in the assay with HCT-116 colon; 95.7% with HCC-2998 colon; 18.8% in the assay on KM12 colon.
As for `NS(=O)(=O)c1ccc(Nc2nc(N/N=C/c3c[nH]c4ccccc34)nc(Nc3ccccc3)n2)cc1`, the growth was 12.1% with SR leukemia; -5.69% (active) in the assay with RPMI-8226 leukemia; 37.8% in the assay on OVCAR-8 ovarian; 87.8% in the assay on OVCAR-5 ovarian; 59.7% in the assay on OVCAR-4 ovarian; 90.8% in the assay with SK-OV-3 ovarian. Moreover, the growth in the assay with IGROV1 ovarian was 33.9%; in the assay with OVCAR-3 ovarian, 26.7%; with HS 578T breast, 42.2%; with NCI/ADR-RES ovarian it was 93.5%; in the assay with T-47D breast it was 35.3%; with BT-549 breast, 48.8%. For the same compound, the growth with MDA-MB-435 melanoma is 31.3%; with SW-620 colon, 49%; with MCF7 breast, 18.8%; in the assay on HCT-116 colon it was 15.9%; in the assay with HCC-2998 colon, 52.6%; in the assay on KM12 colon, 27.3%.
